PubChem BioAssay
Calls of active or inactive are those of the source.

Tests used:
[1] = tested on: PRMT1 (protein arginine N-methyltransferase 1); assay: small molecules binding arginine methyltransferase PRMT1 – biochemical, small-molecule microarray, 635 nm fluorescence, primary screen (AID 1088); details: higher = more signal;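 further: binding of Prmt1 protein to compounds spotted on small-molecule microarray slides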
[2] = growth effects on S. cerevisiae YJM789 – YJM789 clinical isolate, OD600, 24 h, basal, primary screen (AID 1089); details: higher = more signal, called active from +8 up or from −8 down;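 further: growth of clinical yeast isolate S. cerevisiae YJM 789 seeded 1000 cells per well; test concentration not given here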
[3] = S. pombe growth modifiers, basal conditions – strain 972, OD600, 24 h, no modulator, primary screen (AID 1090);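 further: basal condition with compound alone and no growth modifier present; test concentration not given here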; details: S. pombe 972 growth, higher = more signal, called active from +8 up or from −8 down
[4] = budding yeast growth modifiers under rapamycin – strain BY4716, OD600, 96 h, primary screen (AID 1091); further: test concentration not given here; details: S. cerevisiae BY4716 + rapamycin, higher = more signal, called active from +8 up or from −8 down
[5] = biological target: Torsin-1A-interacting protein 2 (Homo sapiens) (UniProt Q8NFQ8); assay: small molecules binding lysate-expressed LULL1 – cell lysate, human LULL1 lysate, 635/667 nm fluorescence, primary screen (AID 1092); details: small-molecule microarray, hLULL1 lysate binding, 635 nm fluorescence; higher = more signal;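 further: probe is lysate of COS7 cells overexpressing human LULL1; score merges per-feature 667 nm fluorescence with signal-to-noise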
[6] = optical density change of DRC41 E. coli – strain DRC41, OD650, 24 h, E. coli filamentation project, primary screen (AID 1093);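 further: MC1000 strain lacking acrAB efflux and sulA so SOS filamentation is blocked; test concentration not given here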; details: E. coli DRC41 growth, higher = more signal, called active from +8 up or from −8 down
[7] = probe aLefty2 binding to arrayed compounds – biochemical, biotinylated probe, 635/667 nm fluorescence, primary screen (AID 1094); details: small-molecule microarray, higher = more signal;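 further: score merges spot fluorescence near 667 nm with spot signal-to-noise ratio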
[8] = tested on: Noggin (protein binding on small-molecule microarray); assay: small molecules binding Noggin protein – biochemical, 635/667 nm fluorescence, primary screen (AID 1095); details: 635 nm fluorescence, higher = more signal;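 further: score merges 667 nm feature fluorescence with signal to noise over triplicate slides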
[9] = biological target: Neurogenic locus notch homolog protein 3 (Homo sapiens) (UniProt Q9UM47); assay: small molecules binding NOTCH3 protein – biochemical, 635/667 nm fluorescence, primary screen (AID 1096); details: small-molecule microarray, 635 nm fluorescence, higher = more signal
[10] = probe aEGFR binding to arrayed compounds – biochemical, biotinylated probe, 635/667 nm fluorescence, primary screen (AID 1097); details: small-molecule microarray, higher = more signal;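 further: probe is a biotinylated anti-EGFR antibody binding compounds printed on slides; score combines fluorescence near 667 nm and signal to noise of each spot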

Chain of Neurogenic locus notch homolog protein 3 (Homo sapiens) (Q9UM47 whole entry, looked up): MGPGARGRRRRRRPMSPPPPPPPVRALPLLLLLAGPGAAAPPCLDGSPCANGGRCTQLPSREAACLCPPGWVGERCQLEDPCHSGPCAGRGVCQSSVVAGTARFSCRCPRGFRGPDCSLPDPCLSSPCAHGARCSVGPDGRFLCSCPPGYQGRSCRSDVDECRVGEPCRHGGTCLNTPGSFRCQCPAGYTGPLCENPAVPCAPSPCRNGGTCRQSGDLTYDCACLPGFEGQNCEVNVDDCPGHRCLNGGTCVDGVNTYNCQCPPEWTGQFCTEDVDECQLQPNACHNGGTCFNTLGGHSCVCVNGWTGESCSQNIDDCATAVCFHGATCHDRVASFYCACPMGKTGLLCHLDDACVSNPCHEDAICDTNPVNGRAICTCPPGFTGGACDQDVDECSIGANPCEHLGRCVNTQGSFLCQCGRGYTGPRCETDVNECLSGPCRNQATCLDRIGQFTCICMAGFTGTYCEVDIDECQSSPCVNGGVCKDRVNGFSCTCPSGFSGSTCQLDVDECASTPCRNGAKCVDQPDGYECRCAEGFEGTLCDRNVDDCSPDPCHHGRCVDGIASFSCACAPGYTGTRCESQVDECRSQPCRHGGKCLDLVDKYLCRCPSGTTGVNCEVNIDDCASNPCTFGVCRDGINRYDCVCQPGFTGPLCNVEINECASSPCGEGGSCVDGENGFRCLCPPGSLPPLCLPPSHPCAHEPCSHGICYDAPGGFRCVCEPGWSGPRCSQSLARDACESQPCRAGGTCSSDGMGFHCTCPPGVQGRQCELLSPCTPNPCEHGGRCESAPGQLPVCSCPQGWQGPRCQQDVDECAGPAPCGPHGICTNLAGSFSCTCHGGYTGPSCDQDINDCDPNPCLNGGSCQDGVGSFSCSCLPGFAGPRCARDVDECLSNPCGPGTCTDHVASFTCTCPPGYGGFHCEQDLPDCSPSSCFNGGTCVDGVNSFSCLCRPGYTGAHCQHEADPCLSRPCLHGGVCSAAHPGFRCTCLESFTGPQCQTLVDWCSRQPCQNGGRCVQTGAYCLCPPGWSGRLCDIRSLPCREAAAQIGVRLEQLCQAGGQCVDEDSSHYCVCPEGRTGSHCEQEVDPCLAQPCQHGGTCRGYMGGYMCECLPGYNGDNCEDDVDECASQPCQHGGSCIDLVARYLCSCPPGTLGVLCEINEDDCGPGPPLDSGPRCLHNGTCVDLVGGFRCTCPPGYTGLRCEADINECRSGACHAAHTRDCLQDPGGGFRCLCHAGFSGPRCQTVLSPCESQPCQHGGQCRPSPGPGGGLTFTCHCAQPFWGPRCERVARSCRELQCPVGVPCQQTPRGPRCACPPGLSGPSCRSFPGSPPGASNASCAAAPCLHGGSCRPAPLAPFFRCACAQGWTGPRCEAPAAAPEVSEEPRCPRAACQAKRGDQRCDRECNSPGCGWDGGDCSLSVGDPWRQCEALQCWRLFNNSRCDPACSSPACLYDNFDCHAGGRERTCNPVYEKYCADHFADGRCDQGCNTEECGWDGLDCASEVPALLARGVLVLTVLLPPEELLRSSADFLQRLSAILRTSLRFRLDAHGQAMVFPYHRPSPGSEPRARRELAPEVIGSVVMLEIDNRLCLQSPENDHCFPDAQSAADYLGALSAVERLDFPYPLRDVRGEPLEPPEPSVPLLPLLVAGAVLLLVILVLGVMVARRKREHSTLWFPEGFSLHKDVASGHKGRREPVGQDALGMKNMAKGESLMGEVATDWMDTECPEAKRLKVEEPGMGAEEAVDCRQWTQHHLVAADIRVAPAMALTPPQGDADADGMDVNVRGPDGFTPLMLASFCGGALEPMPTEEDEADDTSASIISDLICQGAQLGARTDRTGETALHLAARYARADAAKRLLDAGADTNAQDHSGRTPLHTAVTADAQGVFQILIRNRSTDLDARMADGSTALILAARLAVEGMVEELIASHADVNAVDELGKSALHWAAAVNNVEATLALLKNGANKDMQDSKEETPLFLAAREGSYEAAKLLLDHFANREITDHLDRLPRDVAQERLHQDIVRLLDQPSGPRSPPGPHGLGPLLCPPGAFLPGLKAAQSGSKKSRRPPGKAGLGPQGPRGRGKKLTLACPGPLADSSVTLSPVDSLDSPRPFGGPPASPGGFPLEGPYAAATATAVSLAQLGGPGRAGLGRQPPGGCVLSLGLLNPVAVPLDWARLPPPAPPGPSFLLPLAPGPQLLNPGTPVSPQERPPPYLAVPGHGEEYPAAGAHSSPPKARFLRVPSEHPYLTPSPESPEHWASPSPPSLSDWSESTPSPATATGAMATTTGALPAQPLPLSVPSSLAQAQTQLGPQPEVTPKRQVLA
Chain of Torsin-1A-interacting protein 2 (Homo sapiens) (Q8NFQ8 whole entry, looked up): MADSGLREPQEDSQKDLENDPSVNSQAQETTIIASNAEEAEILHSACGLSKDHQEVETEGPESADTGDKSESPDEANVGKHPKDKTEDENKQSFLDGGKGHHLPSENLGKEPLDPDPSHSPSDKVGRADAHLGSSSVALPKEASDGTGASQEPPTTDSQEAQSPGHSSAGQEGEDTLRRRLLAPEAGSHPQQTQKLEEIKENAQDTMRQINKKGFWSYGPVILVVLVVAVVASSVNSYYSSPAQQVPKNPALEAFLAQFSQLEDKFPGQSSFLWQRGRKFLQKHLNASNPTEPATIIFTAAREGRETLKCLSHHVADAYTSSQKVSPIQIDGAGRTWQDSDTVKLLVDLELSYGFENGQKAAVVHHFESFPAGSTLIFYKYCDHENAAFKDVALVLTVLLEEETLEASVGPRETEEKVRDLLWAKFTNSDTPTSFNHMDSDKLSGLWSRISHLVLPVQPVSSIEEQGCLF

| Structure (SMILES) | composite z-score [1] | z-score [2] | z-score [3] | z-score [4] | composite z-score [5] | z-score [6] | composite z-score [7] | composite z-score [8] | composite z-score [9] | composite z-score [10] |
| --- | --- | --- | --- | --- | --- | --- | --- | --- | --- | --- |
| C[C@]12C(=O)N(CCCCCCO)[C@@H]3C(=O)N(c4ccc(Cl)cc4)CC=CC31O[C@@H]1/C=C\CCCOC(=O)C12 (stereo not given in full) | 0.807 | -2.23 (inactive) | -1.63 (inactive) | -0.695 (inactive) | 3.27 | 1.19 (inactive) | -0.0665 | -0.463 | -0.353 | -0.194 |
| CO[C@H]1O[C@H](CO)[C@@H](OC(=O)Nc2ccc(Oc3ccccc3)cc2)[C@H](OC(=O)Nc2ccccc2-c2ccccc2)[C@@H]1OC(=O)Nc1ccccc1-c1ccccc1 | 1.54 | 1.96 (inactive) | 0.592 (inactive) | 0.974 (inactive) | 2.72 | 1.39 (inactive) | 0.143 | 0.156 | 1.12 | 0.425 |
| CC(C)N1CC=CC23O[C@@H]4C=CCOC(=O)[C@@H]4[C@H]2C(=O)N(C(C)CO)[C@@H]3C1=O (stereo not given in full) | -1 | -0.741 (inactive) | -0.06 (inactive) | -0.0277 (inactive) | -0.163 | -0.0334 (inactive) | 0.119 | -1.03 | -0.66 | -0.199 |
| COC(=O)C[C@H]1O[C@]2(C(=O)N(C)c3ccccc32)[C@@H](C)[C@@H]1[Si](C)(C)c1ccc(C)cc1 | 1.12 | -0.421 (inactive) | -11.3 (active) | -0.673 (inactive) | 0.797 | 2.17 (inactive) | -0.137 | 1.27 | 0.989 | -0.0674 |
| COc1ccccc1CN1C(=O)c2ccccc2[C@@H](C(=O)NC(C)C)[C@@H]1c1ccc(CO)cc1 | 1.51 | -0.309 (inactive) | -0.0831 (inactive) | -0.352 (inactive) | 2.36 | 1.02 (inactive) | 0.12 | 0.885 | 1.09 | 0.14 |
| C=C(CCCC)C(=O)CC[C@@H](OC(=O)c1cccnc1)c1ccccc1OCCO | 1.31 | -0.765 (inactive) | -1.37 (inactive) | -0.24 (inactive) | 0.178 | 0.22 (inactive) | 0.0166 | 0.836 | 0.144 | -0.0565 |
| Cc1c(NC(=O)/C(C#N)=C/C=C/c2ccccc2[N+](=O)[O-])c(=O)n(-c2ccccc2)n1C | 0.454 | 0.218 (inactive) | -0.322 (inactive) | 0.477 (inactive) | 1.85 | 1.02 (inactive) | -0.0124 | 0.148 | 0.945 | -0.0043 |
| O=C1O[C@H](c2ccccc2)[C@H](c2ccccc2)N2[C@H]1[C@@H](C(=O)O)[C@]1(C(=O)Nc3ccccc31)[C@H]2c1ccc(O)cc1 | 0.548 | 1.34 (inactive) | 0.278 (inactive) | 0.3 (inactive) | 1.87 | -0.423 (inactive) | -0.166 | -0.317 | -0.188 | -0.257 |
| COc1ccc([Si](C)(C)[C@H]2[C@H](CCn3cc(CCO)nn3)O[C@@]3(C(=O)N(Cc4ccc(N5C(=O)c6cccc7cccc5c67)cc4)c4ccccc43)[C@@H]2C)cc1 | 1.55 | -0.246 (inactive) | 0.983 (inactive) | 6.07 (inactive) | 1.86 | 2.76 (inactive) | -0.0895 | 1.41 | 1.09 | -0.0371 |
| COc1ccc(C(O)C2C=CC3C(=O)N(c4ccccc4)C(=O)C3N2Nc2ccccc2)cc1OCc1ccccc1 (stereo not given) | 1.57 | -0.177 (inactive) | 1.3 (inactive) | 0.25 (inactive) | 3.53 | -1.2 (inactive) | 0.104 | 0.88 | 1.03 | 0.0386 |
| COc1cc2c(cc1O)C(C)N(Cc1cc3c(cc1Br)OCO3)CC2 (stereo not given) | -0.285 | 0.406 (inactive) | -10.1 (active) | -1.35 (inactive) | 0.169 | -0.471 (inactive) | 0 | -1.03 | -0.53 | -0.0594 |
| CN1C(=O)C2C(C1=O)C1C=C(c3ccc(CO)cc3)C2C(c2cccs2)N1Cc1cccc(OC(F)(F)F)c1 (stereo not given) | 1.55 | -1.68 (inactive) | -2.57 (inactive) | 3.35 (inactive) | 2.65 | 0.907 (inactive) | 0.0007 | 1.38 | 1.09 | -0.013 |
| COc1ccc([Si](C)(C)[C@H]2[C@H](CCn3cc([C@H](O)c4ccccc4)nn3)O[C@@]3(C(=O)N(Cc4cccc(N5C(=O)c6cccc7cccc5c67)c4)c4ccccc43)[C@@H]2C)cc1 | 0.492 | -0.844 (inactive) | 0.723 (inactive) | 0.635 (inactive) | 1.28 | -0.666 (inactive) | -0.134 | -1.17 | -0.871 | -0.21 |
| CC(=O)n1cc(C(O)C2C=CC3C(=O)N(Cc4ccccc4)C(=O)C3N2n2cnnc2)c2ccccc21 (stereo not given) | 0.77 | -0.423 (inactive) | 0.552 (inactive) | 0.192 (inactive) | 1.23 | -0.901 (inactive) | -0.0858 | -0.415 | 0.193 | 0.728 |
| CC1CC/C=C\[C@H]2OC34C=CCN(CCN5CCOCC5)C(=O)[C@H]3N(CCO)C(=O)[C@@H]4C2C(=O)O1 (stereo not given in full) | -0.623 | -0.962 (inactive) | 0.0701 (inactive) | 0.005 (inactive) | -0.144 | 1.25 (inactive) | -0.103 | -0.982 | -0.43 | -0.196 |
| C=C(/C(=C/C[C@@H](OC(=O)c1ccncc1)c1ccccc1OCCO)c1cc(C(=O)OC)ccc1OC)C(C)C | 1.56 | 0.381 (inactive) | -0.633 (inactive) | -0.338 (inactive) | 3.07 | 0.616 (inactive) | -0.0155 | 0.88 | 1.01 | -0.0353 |
| COc1ccc([Si](C)(C)[C@@H]2[C@@H](CCO)O[C@]3(C(=O)N(Cc4cccc(N5C(=O)c6cccc7cccc5c67)c4)c4ccccc43)[C@H]2C)cc1 | 1.22 | 2.2 (inactive) | 2.22 (inactive) | 38.9 (active) | 1.24 | 0.399 (inactive) | -0.0931 | -0.25 | 0.267 | -0.221 |
| CN(C)CCCNC(=O)[C@@H]1c2ccccc2C(=O)N(CC23CC4CC(CC(C4)C2)C3)[C@H]1c1ccc(CO)cc1 | 1.53 | -0.0129 (inactive) | -7.98 (inactive) | -2.06 (inactive) | 3.24 | 0.583 (inactive) | -0.227 | 0.954 | 1.05 | -0.0801 |
| CC(C)C(O)C1C=CC2C(=O)N(C)C(=O)C2N1N(c1ccccc1)c1ccccc1 (stereo not given) | -2.15 | 1.01 (inactive) | 1.55 (inactive) | 1.5 (inactive) | 2.17 | -0.573 (inactive) | 0.0443 | -0.306 | -0.853 | 0.102 |
| CC(C)NC(=O)[C@@]1(C)c2ccccc2C(=O)N(C(C)C)[C@H]1c1ccc(CO)cc1 | 1.45 | -0.501 (inactive) | -1.63 (inactive) | -0.471 (inactive) | 3.47 | -0.297 (inactive) | -0.0466 | -0.781 | 0.165 | -0.227 |
| O=C(O)[C@H]1C[C@H]2C(=O)N3CCC[C@H]3C(=O)N2[C@H]1c1cccc(OCCO)c1 | 1.04 | -0.187 (inactive) | -0.391 (inactive) | 0.0709 (inactive) | 2.55 | 0.849 (inactive) | 0.027 | 0.287 | 0.237 | -0.109 |
| [N-]=[N+]=NCc1ccccc1C[C@@]1(C(=O)NCCN2CCOCC2)N=C(c2ccc(OCCCO)cc2)O[C@@H]1c1ccccc1N=[N+]=[N-] | 1.37 | -1.22 (inactive) | -0.269 (inactive) | 1.29 (inactive) | 3.12 | -0.704 (inactive) | 0.09 | 0.622 | 0.842 | -0.0738 |
| C=C(/C=C/CNS(=O)(=O)c1ccc(C)cc1)[C@H](O)[C@H]1CCCN1S(=O)(=O)c1ccccc1[N+](=O)[O-] | 0.13 | 1.27 (inactive) | 0.24 (inactive) | 1.72 (inactive) | -0.271 | 0.913 (inactive) | -0.0948 | 1.3 | 0.291 | 0.0408 |
| COCCOC(=O)N1C(=O)[C@@]2(c3cc(C#CCC(C(=O)OC)C(=O)OC)ccc31)[C@H](c1ccc(OCCO)cc1)N1[C@H](c3ccccc3)[C@H](c3ccccc3)OC(=O)[C@H]1[C@@H]2C(=O)N1CCN(c2ncccn2)CC1 | 1.45 | 1.07 (inactive) | 0.934 (inactive) | 6.44 (inactive) | 3.17 | 1.75 (inactive) | 0.0112 | 1.17 | 1.07 | 0.0397 |
| COC(=O)[C@@]1(Cc2ccccc2)[C@H]2c3cc(C(=O)N4CCCC4)n(Cc4cc(F)cc5c4OCOC5)c3C[C@H]2CN1C(=O)c1ccccc1 | -0.149 | 1.33 (inactive) | 1.17 (inactive) | 0.509 (inactive) | 3.29 | -0.542 (inactive) | 0.331 | -0.584 | 0.924 | 0.115 |
| CC(C)C(CO)N1C(=O)[C@]2(C)C3C(=O)OCCC/C=C\[C@H]3OC23C=CCN(c2ccc(Cl)cc2)C(=O)[C@@H]13 (stereo not given in full) | 0.88 | -0.579 (inactive) | -1.14 (inactive) | -0.268 (inactive) | 3.28 | -0.718 (inactive) | -0.0458 | -0.608 | 0.0253 | -0.155 |
| COc1ccc(NC(=O)O[C@H]2[C@H](OC(=O)Nc3ccc4c(c3)OCO4)[C@@H](OC(=O)Nc3ccc4c(c3)OCO4)[C@@H](OC)O[C@@H]2CO)cc1 | 1.56 | 1.5 (inactive) | 1.61 (inactive) | -0.31 (inactive) | 3.66 | 1.93 (inactive) | -0.0396 | 0.89 | 1.08 | -0.0953 |
| COCCOC(=O)N1C(=O)[C@@]2(c3ccccc31)[C@H](c1ccc(OCCO)cc1)N1[C@H](c3ccccc3)[C@H](c3ccccc3)OC(=O)[C@H]1[C@@H]2C(=O)Nc1nc2ccccc2s1 | 1.45 | 0.405 (inactive) | 0.371 (inactive) | 2.33 (inactive) | 3.13 | 1.16 (inactive) | 0.0305 | 0.396 | 1.13 | -0.0039 |
